# Assay outcomes deposited in PubChem by several laboratories.
# Most compounds without a hit are left out; they make up all but 4.2% or so of the library.
# hgDAF12 agonist – H. glycines DAF-12 receptor agonists, primary screen, cell-based, luminescence, HEK293, GAL4 fusion, UAS-luciferase; 1.8% of 370,000 active; HEK293 GAL4-hgDAF12 UAS-luciferase reporter, agonist luminescence; normalized to butyrate control; AID 687014, 2013; activation, % at 6.8 µM;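 active means activation above a cutoff set at the mean of all screened compounds plus 3 SD, cut at about 10% in these data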
# esBAF inh – Bmi1 luciferase reporter increase in mESCs, primary screen, esBAF inhibitor project, mouse ES cells, Bmi1 luciferase knock-in, single point; 24 h; 100% = twice the neutral-well signal; reporter increase, % at 12.5 µM; 2% of 350,000 active; AID 602393, 2012; in the data active means activation above about 40%; inconclusive means no clear call, values can overlap the other calls;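 further: a rise in the Bmi1 reporter signal indicates esBAF inhibition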
# hcDAF12 agonist – H. contortus DAF-12 nuclear receptor activators, primary screen, cell-based, luminescence, HEK293, lit1-tk-luc reporter; HEK293 hcDAF-12 lit1-tk-luc reporter; 0% DMSO, 100% Δ7-dafachronic acid; activation, % at 6.8 µM; 1.4% of 370,000 active;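 active means activation above the mean of all tested compounds plus 3 SD, cut at about 5.5% in these data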
# DAX1 StAR inh – DAX1 (NR0B1) inhibitors on StAR promoter, primary screen, cell-based, luminescence, SF-1 (NR5A1), full-length DAX-1; HEK293T StAR-luciferase reporter, SF-1/DAX-1 repression relief; 1.1% of 370,000 active; inhibition, % at 6.8 µM;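 active means inhibition above the mean over all tested compounds plus 3 SD, cut at about 3.6% in these data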;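 further: higher inhibition means more luminescence from relief of DAX-1 repression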
# ssDAF12 agonist – S. stercoralis DAF-12 nuclear receptor activators, primary screen, cell-based, luminescence, HEK293, GRIP1 co-expression, lit1-tk-luc; activation, % at 6.8 µM; 1% of 370,000 active; Nuclear hormone receptor DAF-12 (Strongyloides stercoralis); HEK293 ssDAF-12/GRIP1 lit1-tk-luc reporter; % of 3 µM dafachronic acid response;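 active means activation above the mean over all tested compounds plus 3 SD, cut at about 0.9% in these data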
# Wnt act – Wnt/beta-catenin pathway activators, primary screen, cell-based, plate reader, single point | Wnt/beta-catenin reporter cell assay, activator | activation, % at 9.35 µM | 1.2% of 300,000 active | AID 743398, 2014; in the data active means activation above about 30%, passing the limit was not always enough; inconclusive means no clear call, values can overlap the other calls
# Numbers stand for hits; . = inactive; ? = inconclusive; / = not tested or not shown.
SMILES,hgDAF12 agonist,esBAF inh,hcDAF12 agonist,DAX1 StAR inh,ssDAF12 agonist,Wnt act
O=C(Nc1ccccc1)N1C[C@@H]2[C@H](c3ccccc31)[C@@H](CO)N2C(=O)c1ccccc1F,/,.,/,/,/,/
C[C@@H]1CCCCO[C@@H](CN(C)Cc2ccc(C(=O)O)cc2)[C@H](C)CN([C@H](C)CO)C(=O)c2cc(NS(=O)(=O)c3ccccc3)ccc2O1,/,.,/,/,/,/
CC(=O)c1cccc(NS(=O)(=O)c2ccc(N/C=C\C(=O)c3ccc(C)cc3)cc2)c1,.,.,.,.,.,/
Cc1ccc2nc(NC(=O)c3ccc(Cl)s3)sc2c1,.,.,.,4.0,.,?
C[C@@H]1CN([C@H](C)CO)C(=O)c2cc(C#CC3CCCCC3)cnc2O[C@H]1CN(C)C(=O)C1CCCCC1,/,.,/,/,/,/
C(=N\Nc1nc2ccccc2[nH]1)/c1ccccc1,.,55.0,.,.,.,.
CN1c2ccc(-c3ccc(F)cc3)cc2[C@@H]2[C@@H](CCN2S(=O)(=O)c2ccc(F)cc2)[C@H]1CO,/,.,/,/,/,/
COc1ccc(N2CCN(c3cnc4ccccc4n3)CC2)cc1,11,53,.,.,.,.
CC(C)CC#Cc1cnc2c(c1)C(=O)N([C@H](C)CO)C[C@H](C)[C@H](CN(C)C(=O)c1cnccn1)O2,/,.,/,/,/,/
CCOCC(=O)Nc1nc2ccc(C)cc2s1,.,/,.,.,.,/
Cc1ccc(-c2nnc(-c3cccs3)o2)cc1,10.6,/,8.8,4.4,1.4,.
CCCNC(=O)N[C@@H]1C=C[C@@H](CC(=O)NCCc2ccccc2)O[C@H]1CO,/,.,/,/,/,/
Cc1cccc(C)c1NC(=S)/C(=C(\[O-])c1cccs1)[n+]1ccccc1,.,/,5.8,.,.,.
COc1ccc(C(=O)Nc2ccc3c(c2)C(=O)N(C)C[C@H](OC)[C@@H](C)CN[C@@H](C)CO3)cc1,/,.,/,/,/,/
COc1ccc(S(=O)(=O)N(C)C[C@@H]2Oc3ccc(NS(=O)(=O)c4ccc(F)cc4)cc3CC(=O)N([C@H](C)CO)C[C@@H]2C)cc1,/,.,/,/,/,/
CCN(CC)C(=O)CCCSc1nnc(Nc2ccccc2F)s1,13,/,.,.,.,.
CCCNC(=O)Nc1ccc2c(c1)C(=O)N(C)C[C@H](OC)[C@@H](C)CN(Cc1ccc(-c3ccccn3)cc1)[C@H](C)CO2,/,42.0,/,/,/,/
CO[C@@H]1CN(C)C(=O)c2ccc(NC(=O)Nc3ccc4c(c3)OCO4)cc2OC[C@@H](C)N(C(C)=O)C[C@H]1C,/,.,/,/,/,/
COc1cc(C2Nc3cccc4cccc(c34)N2)ccc1OC(C)=O,/,.,/,/,/,/
O=C(C[C@H]1CC[C@@H]2[C@H](COC[C@H](O)CN2S(=O)(=O)c2ccccc2)O1)NCc1ccc2c(c1)OCO2,/,.,/,/,/,/
COc1ccc(NC(=O)Nc2ccc3c(c2)CCC3)cc1OC,.,/,.,.,.,.
O=C(COc1ccc2cc(Br)ccc2c1)N1CCOCC1,.,48,.,.,.,.
CCCNC(=O)N(C)C[C@H]1Oc2ncc(C#Cc3ccncc3)cc2C(=O)N([C@H](C)CO)C[C@@H]1C,/,.,/,/,/,/
Cc1sc2c(c1C)C(=O)/C(=C\Nc1ccncc1)S(=O)(=O)N2C,.,/,.,.,.,44
CN(C)C(=O)C1=NOC2(C1)C(=O)Nc1ccccc12 (stereo unspecified),.,/,.,.,.,.
SMILES,hgDAF12 agonist,esBAF inh,hcDAF12 agonist,DAX1 StAR inh,ssDAF12 agonist,Wnt act
Cc1ccnc(NC(=O)c2cc3ccccc3oc2=O)c1,11,/,.,.,.,.
O=C(CCS(=O)(=O)c1ccc(Br)cc1)N1CCN(c2ccccc2)CC1,.,.,.,.,.,/
COc1ncccc1-c1nnn(-c2ccc(F)cc2)n1,.,54,.,.,.,34
CO[C@H]1CN(C)C(=O)c2cc(NC(=O)Nc3cc(F)ccc3F)ccc2OC[C@H](C)N(C(=O)c2cnccn2)C[C@H]1C,/,.,/,/,/,/
COC(=O)c1cc(=O)nc(NN=Cc2ccccc2O)s1,.,/,.,.,.,.
COC(=O)c1ccc(NC(=O)C2CC3CCC2C3)cc1 (stereo unspecified),.,47,.,.,.,.
O=C(O)/C(=C\c1ccc(-c2ccccc2[N+](=O)[O-])o1)c1ccccc1,.,.,5.7,.,0.9,.
CCc1ccc2oc(-c3ccc(OC)cc3)cc(=Nc3cccc(C(=O)O)c3)c2c1,13.2,.,6.5,.,.,.
Cc1cc(OCC(F)(F)C(F)(F)C(F)(F)C(F)F)nc(N)n1,.,50,.,.,.,.
C=CCn1c(=O)c2ccccc2n2c(SCc3nc4ccccc4s3)nnc12,.,/,.,.,1.2,/
Cc1nc2c(-c3ccc(F)cc3)cnn2c2c1CCC2,.,/,5.7,.,.,?
Cc1cccc(C(=O)OCC(=O)c2ccc3c(c2)OCCO3)c1O,.,.,.,.,.,?
C/C(=N\Nc1ccc(S(N)(=O)=O)cc1[N+](=O)[O-])c1ccccc1O,.,.,.,.,.,.
O=C(NNc1nc2cc3c(cc2s1)OCCO3)c1ccccc1,.,/,.,.,.,.
COc1ccc(-c2nc(CCl)cs2)cc1OC,.,.,.,.,.,.
O/N=C(\Cc1cscn1)c1ccc(O)cc1O,.,49,.,.,.,.
CCc1ccc2oc(-c3ccc(OC)cc3)cc(=Nc3c(C)n(C)n(-c4ccccc4)c3=O)c2c1,16.7,/,9.1,6.5,.,.
Cc1ccc(NC(=O)C(C)OC(=O)Cc2c[nH]c3ccccc23)cc1 (stereo unspecified),.,.,.,.,.,.
CO[C@H]1CN(C)C(=O)c2cc(NC(=O)C3CCOCC3)ccc2OC[C@H](C)N(C(=O)c2ccccc2)C[C@H]1C,/,.,/,/,/,/
C[C@@H]1CCCCO[C@H](CN(C)S(=O)(=O)c2ccc(F)cc2)[C@@H](C)CN([C@H](C)CO)C(=O)c2cc(NC(=O)c3ccncc3)ccc2O1,/,.,/,/,/,/
Cc1ccc(Cc2nc(-c3ccccn3)no2)cc1,13,.,.,.,.,/
COc1ccc2cc(C(=O)NC3CCCCC3)c(=O)oc2c1,.,.,.,.,.,.
O=C(C[C@@H]1C[C@@H]2c3cc(NC(=O)Nc4ccc(C(F)(F)F)cc4)ccc3O[C@@H]2[C@@H](CO)O1)NCC1CC1,/,.,/,/,/,/
O=C(NNC(=O)c1cc2ccccc2o1)c1ccncc1,.,.,.,.,.,.
